From the supplement of paper PMC13380429
Unmarked numbers belong to inactive results.

Tested on: Vero E6 infected with SARS-CoV-2
Experiment: inhibition of SARS-CoV-2 cytopathic effect; higher = more antiviral protection, active = above 15
Details: 48 h

| Compound | inhibition of SARS-CoV-2 cytopathic effect (1 nM) | inhibition of SARS-CoV-2 cytopathic effect (8.33 nM) | inhibition of SARS-CoV-2 cytopathic effect (100 nM) | inhibition of SARS-CoV-2 cytopathic effect (833.33 nM) | inhibition of SARS-CoV-2 cytopathic effect (10000 nM) |
| --- | --- | --- | --- | --- | --- |
| O=C(Nc1cccc(Cl)c1)c1ccccn1 | 0.86% | -0.89% | -2.59% | 0.62% | 0.73% |
| O=C(N[C@@H]1Cc2ccccc2N(C[C@@H](O)CO)C1=O)c1cc2cc(Cl)sc2[nH]1 | -0.59% | -0.92% | -2.86% | -2.28% | -3.46% |
| O=C(CCCN1CCC(n2c(=O)[nH]c3ccccc32)CC1)c1ccc(F)cc1 [benperidol] | 0.17% | -0.44% | -0.77% | 2.15% | -4.28% |
| O=C1NC(=O)C(=Cc2ccc(-c3ccc(F)cc3)o2)S1 (stereo in doubt) | -2.32% | 0.24% | -0.68% | 0.32% | 1.47% |
| Nc1ncnc2c1c(-c1ccc(Oc3ccccc3)cc1)nn2C1CCCC1 | 3.63% | 1.32% | 0.15% | -0.21% | -13.6% |
| COc1c(-c2ccc3cc(NS(C)(=O)=O)ccc3c2)cc(-n2ccc(=O)[nH]c2=O)cc1C(C)(C)C [dasabuvir] | 1.02% | -0.41% | 0.27% | 1.41% | 2.61% |
| COc1cccc2c1C(=O)c1c(O)c3c(c(O)c1C2=O)C[C@@](O)(C(=O)CO)C[C@@H]3O[C@H]1C[C@H](N2CCO[C@H](OC)C2)[C@H](O)[C@H](C)O1 [nemorubicin] | 1.94% | -5.08% | -8.02% | -7.55% | -7.13% |
| Nc1ncc(Cc2ccc(Br)cc2)s1 | -0.22% | 1.1% | 2.74% | 2.26% | 2.73% |
| N#Cc1c(N)nc(SCc2ncc[nH]2)c(C#N)c1-c1ccc(O)cc1 | -0.59% | -2.41% | 1.83% | -3.13% | 0.18% |
| CN(C)CCN(C)CCc1ccc(Cl)c(Cl)c1 | -3% | -0.98% | 1.41% | -3.83% | -3.28% |
| Clc1cccc2c1CN(C1=NCCN1)C2 | 1.97% | 3.31% | 3.22% | 2.65% | -2.32% |
| C[C@@H]1CN(Cc2ccc(F)cc2)CCN1C(=O)COc1ccc(Cl)cc1NC(N)=O | -1.77% | -0.1% | -2% | -1.98% | -1.75% |
| CS(=O)(=O)n1cc2c(n1)CN([C@H]1CO[C@H](c3cc(F)ccc3F)[C@@H](N)C1)C2 [omarigliptin] | -0.75% | 1.81% | 0.23% | 1.96% | 0.42% |
| CCCCCCCCCCCCCCCC(=O)OC[C@@H](NC(=O)C(Cl)Cl)[C@H](O)c1ccc([N+](=O)[O-])cc1 [chloramphenicol-palmitate] | 0.12% | 0.68% | -1.3% | -1.25% | 0.57% |
| c1cc(CN2CCCNCCNCCCNCC2)ccc1CN1CCCNCCNCCCNCC1 [plerixafor] | -2.23% | -1.5% | 0.88% | 0.29% | 1.12% |
| NC(=O)N1c2ccccc2CC(O)c2ccccc21 (stereo not given) [licarbazepine] | -1.75% | 1.29% | -0.88% | -6.25% | 0.95% |
| CC(C)Oc1cccc(CC(=O)N2CCC[C@](CC[N+]34CCC(c5ccccc5)(CC3)CC4)(c3ccc(Cl)c(Cl)c3)C2)c1 | 1.67% | 0.54% | 0.54% | 4.46% | 1.59% |
| CS(=O)(=O)c1cc(F)cc2c3c(n(Cc4ccc(Cl)cc4)c12)[C@@H](CC(=O)O)CC3 [laropiprant] | 0.24% | -3% | -0.36% | 1.31% | 2.04% |
| CCO[C@@H](Cc1ccc(OCCn2c(C)ccc2-c2ccc(SC)cc2)cc1)C(=O)O [saroglitazar] | 1% | -0.85% | -1.26% | 0.64% | 1.31% |
| N=C(N)NC(=N)Nc1ccccc1 [1-phenylbiguanide] | -1.07% | -0.09% | 0.97% | 1.34% | -1.5% |
| CN(C)CC(c1ccc(O)cc1)C1(O)CCCCC1 (stereo not given) [desvenlafaxine] | 1.5% | 3.55% | 4.53% | 1.89% | 0.99% |

| Compound | inhibition of SARS-CoV-2 cytopathic effect (1 nM) | inhibition of SARS-CoV-2 cytopathic effect (8.33 nM) | inhibition of SARS-CoV-2 cytopathic effect (100 nM) | inhibition of SARS-CoV-2 cytopathic effect (833.33 nM) | inhibition of SARS-CoV-2 cytopathic effect (10000 nM) |
| --- | --- | --- | --- | --- | --- |
| Cc1nc(C#Cc2ccnc(Cl)c2)c(C)n1-c1ccc(F)cc1 [basimglurant] | -0.13% | -0.64% | -2.56% | -1.39% | 4.98% |
| CCOc1cc(C(=O)N2CCC(N3CCN(C)CC3)CC2)ccc1Nc1ncc2c(n1)N(C1CCCC1)c1ccccc1C(=O)N2C | 0.46% | 1.68% | -0.44% | -1.7% | -0.04% |
| N=C(NCc1ccc(Cl)cc1)SCCCc1c[nH]cn1 [clobenpropit] | 1.58% | 1.91% | 1.78% | 1.78% | 0.31% |
| COc1cc(C(C)=O)ccc1O [apocynin] | 0.03% | -1.17% | -2.23% | -0.09% | 1.17% |
| OC[C@H]1O[C@@H](c2ccc(F)c(Cc3cc4ccccc4s3)c2)[C@H](O)[C@@H](O)[C@@H]1O [ipragliflozin-L-proline] | 0.82% | -0.16% | 0.41% | 0.42% | 0.4% |
| CC(C)(O)CC(=O)O [beta-hydroxy-beta-methylbutyrate] | 3.1% | -2.04% | -6.91% | -3.9% | -3.42% |
| N[C@@H](CC(=O)Nc1ccc(Oc2cc(F)c(F)cc2Br)cc1)C(=O)O | -3.45% | -0.99% | -1.17% | -3.56% | 6.38% |
| O[C@H]1[C@H]2[C@H](O)CCCN2C[C@H]1O [swainsonine] | -4.09% | 2.85% | 1.87% | -1.43% | -5.03% |
| CN[C@@H](C)CCC=C(C)C [isometheptene-mucate] | -0.09% | 2.18% | 0.64% | -1.17% | -0.16% |
| Clc1ccc(N2CCN(Cc3c[nH]c4ncccc34)CC2)cc1 | -0.1% | -0.31% | -2.94% | 1.1% | -3.38% |
| CCN1CCC(n2cc(CNc3cc(Cl)c4ncc(C#N)c(Nc5ccc(F)c(Cl)c5)c4c3)nn2)CC1 [cot-inhibitor-2] | 0.26% | -1.48% | 0.28% | -0.75% | 14% |
| Cn1cnc(N)c2ncnc1-2 [3-methyladenine] | -3.13% | -1.71% | -2.68% | -0.52% | -1.76% |
| O=c1[nH]c(=O)n([C@H]2C[C@H](O)[C@@H](CO)O2)cc1C(F)(F)F [trifluridine] | -2.13% | 0.14% | 0.73% | 1.01% | -1.77% |
| N#CCNC(=O)c1ccc(-c2ccnc(Nc3ccc(N4CCOCC4)cc3)n2)cc1 | -0.49% | -0.77% | -0.33% | -4.04% | -6.6% |
| COc1ccc(C[C@H]2NC[C@H](O)[C@H]2OC(C)=O)cc1 [anisomycin] | 3.91% | 6% | 44.2% (active) | 7.95% | -30.6% |
| CCC(C)SSc1ncc[nH]1 (stereo not given) | -1.26% | -14.1% | 1.61% | 2.44% | -1.36% |
| O=c1[nH]c(=O)c2ccccc2o1 [carsalam] | -1.46% | 0.95% | 4.79% | 0.99% | 4.32% |
| C[S+](CC[C@H](N)C(=O)O)C[C@H]1O[C@@H](n2cnc3c(N)ncnc32)[C@H](O)[C@@H]1O (stereo not given in full) [ademetionine] | -2.98% | -1.8% | -2.58% | -0.06% | 0.19% |
| CCCN[C@@H]1CCc2c(OC)cccc2[C@@H]1C | -1.51% | -1.5% | -0.05% | -0.17% | -3.49% |
| CNC(=S)C1(c2ccccn2)CCCS1 (stereo not given) [picartamide] | -4.38% | 0.23% | -0.26% | 2.39% | 6.75% |
